Experiment [1] in a line: inhibitors of TNFa-induced NFkB p65 translocation, primary screen, imaging, HUVEC, MLSMR starter and 10KST1 sets (AID 438;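 active = inhibition above 20% together with a positive visual image hit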;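 note: compound added about 3h40 before a 20 min TNFalpha stimulation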;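 for inhibition: signal is the nuclear over cytoplasmic p65 intensity ratio per well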). The note with it: HUVEC TNFa-induced p65 nuclear translocation; cell count: measured here: nuclei count (cytotoxicity indicator), at 2.08 µM; inhibition: at 2 µM, stronger effect = higher value, 0% TNFa-plus-vehicle, 100% no-TNFa wells.
A short description of experiment [2]: inhibitors of mutant huntingtin aggregation, primary screen, imaging, exon1htt(103Q)mCFP cells, high-content imaging (AID 483;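 active = visual image review flags a hit and inhibition of aggregation exceeds 20%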;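 note: compound exposure lasted 3 days before fixation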;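 for nuclei count: percent of the per-plate median nuclei count of sample wells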). The note with it: exon1htt(103Q)mCFP cell line, aggregate imaging, at 2 µM; inhibition of aggregation: stronger effect = higher value; nuclei count: measured here: cell count, toxicity.
Experiment [3] is described as follows: inhibitors of E-selectin induction by TNFa, primary screen, imaging, HUVEC, immunofluorescence, MLSMR starter and 10KST1 sets (AID 487;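 active = visually confirmed hit in the image check and inhibition above 20%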;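 for inhibition: signal is fraction of cell area covered by stained E-selectin grains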;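 for nuclei count: 100% = median nuclei count of all wells on the same plate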). The note with it: HUVEC TNFalpha-induced E-selectin immunofluorescence imaging, at 2 µM; inhibition: stronger effect = higher value; nuclei count: measured here: cell number, toxicity.
The target in experiment [4] is Voltage-gated potassium channel subunit beta-2 (Rattus norvegicus) (UniProt P62483). The experiment is described as follows: KvBeta enzyme negative modulators, primary screen, biochemical, NADPH fluorescence (AID 622;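 active = fluorescence slope higher than the sample average by over 3 SD, cut at about -0.22 in these data, passing the limit was not always enough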;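 note: slope of raw intensity against log time taken from 70 to 1610 s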). The note with it: recombinant KvBeta, 4-cyanobenzaldehyde reduction, at 10 µM, stronger effect = higher value.
Experiment [5] has the same target. The experiment is described as follows: KvBeta positive modulators, primary screen, biochemical, NADPH fluorescence (AID 623;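 active = NADPH fluorescence slope more negative than the mean of all samples by about 3 SD, 99.7% confidence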;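 note: fluorescence intensity change per second fitted from 20 to 320 s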). The following applies: Recombinant KvBeta, NADPH fluorescence decrease slope, 10 min; at 10 µM; stronger effect = lower value.
Experiment [6] has as its target Alpha-2C adrenergic receptor (Homo sapiens) (UniProt P18825). The experiment is described as follows: modulators of alpha2C/GIRK thallium flux, primary screen, cell-based, HEK293 alpha2C/GIRK1/2 (AID 624;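 active = fluorescence slope after compound addition differing from the mean of all screened samples at 99.7% confidence, in either direction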;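 note: slope of fluorescence ratio to pre-addition baseline per second over 15 to 24 s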). The following applies: thallium flux BTC fluorescence, at 10 µM, actives lie on both sides.
A short description of experiment [7]: inhibitors of Sendai virus-induced IRF3 signaling, primary screen, TLR/RLR signaling modifier project, cell-based, Sendai virus stimulus, luciferase, 10K MLSCN set (AID 602276).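 Note: firefly luciferase from ISG56 promoter only with Renilla not read in this screen; 0% = Sendai virus plus DMSO and 100% = medium plus DMSO without virus.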 The following applies: HEK293 RL24 IRF3 luciferase reporter, at 10 µM, stronger effect = higher value. (In general: In a reporter assay the amount or activity of a reporter protein is the signal.)

The nature of experiment [8]: inhibitors of poly I:C-induced TLR3 signaling, primary screen, cell-based, poly I:C stimulus, luciferase, 10K MLSCN set (AID 602277;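 active = inhibition of the reporter signal at or above 50%; inactive = inhibition below 50%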). The note with it: HEK293-TLR3 RL24 IRF3 luciferase reporter, at 10 µM, stronger effect = higher value.

Calls of active or inactive are those of the source.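 Rule for the calls, unless noted: active = inhibition at or above 50% at 10 µM; inactive = inhibition below 50%.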

Chain of Voltage-gated potassium channel subunit beta-2 (Rattus norvegicus) (P62483 whole entry, looked up): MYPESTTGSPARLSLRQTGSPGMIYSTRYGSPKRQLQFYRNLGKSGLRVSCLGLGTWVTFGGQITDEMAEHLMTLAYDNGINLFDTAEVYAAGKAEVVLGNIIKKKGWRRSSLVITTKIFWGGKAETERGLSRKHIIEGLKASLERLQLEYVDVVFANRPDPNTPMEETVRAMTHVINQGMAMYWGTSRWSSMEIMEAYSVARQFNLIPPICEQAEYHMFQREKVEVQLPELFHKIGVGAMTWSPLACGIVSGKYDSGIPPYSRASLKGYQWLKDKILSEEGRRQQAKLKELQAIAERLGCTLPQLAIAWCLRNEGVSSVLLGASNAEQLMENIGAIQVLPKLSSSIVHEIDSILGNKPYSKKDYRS
Chain of Alpha-2C adrenergic receptor (Homo sapiens) (P18825 whole entry, looked up): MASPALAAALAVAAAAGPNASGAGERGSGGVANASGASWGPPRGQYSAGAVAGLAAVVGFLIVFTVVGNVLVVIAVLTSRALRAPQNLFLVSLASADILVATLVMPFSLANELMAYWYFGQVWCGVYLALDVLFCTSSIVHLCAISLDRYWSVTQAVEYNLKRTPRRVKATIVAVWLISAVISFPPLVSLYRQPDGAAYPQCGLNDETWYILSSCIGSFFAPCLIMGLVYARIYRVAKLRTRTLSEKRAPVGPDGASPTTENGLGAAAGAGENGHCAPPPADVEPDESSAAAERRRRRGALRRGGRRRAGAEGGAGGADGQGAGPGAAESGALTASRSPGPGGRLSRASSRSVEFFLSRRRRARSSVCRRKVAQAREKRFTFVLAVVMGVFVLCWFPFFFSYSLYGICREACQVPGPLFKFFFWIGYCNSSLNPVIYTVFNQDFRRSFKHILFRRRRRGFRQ

Turning to `COc1cccc(-c2nc3n(n2)C(c2ccccc2Cl)C(C(N)=O)=C(C)N3)c1` (centres undefined), in experiment [1], the cell count amounted to 595. Moreover, the inhibition (in general, the drop in the measured response relative to a control, in per cent) in experiment [1] is -0.8% (inactive); in experiment [3] it was -26.6% (inactive); in experiment [7], 12.1% (inactive); in experiment [8] it was 38.1% (inactive). The inhibition of aggregation in experiment [2] was -7.2% (inactive). Further, the results for the nuclei count in experiment [2] and in experiment [3] were 114% and 103%, respectively. For the same molecule, in experiment [4], the fluorescence slope is -0.393 (inactive). In experiment [5], the NADPH fluorescence slope is 1.7e-05 (inactive). The slope in experiment [6] was 0.00613 (inactive).

In the case of `COc1cccc(-c2cc(C(F)(F)F)n3ncc(C(=O)O)c3n2)c1`, in experiment [1], the cell count was 382. In addition, the inhibition in experiment [1] was -2.6% (inactive); in experiment [3], -22.3% (inactive); in experiment [7] it was 11% (inactive); in experiment [8], 20.4% (inactive). In addition, the inhibition of aggregation in experiment [2] is 13.4% (inactive). Further, the nuclei count was 94.7% in experiment [2] and 73.7% in experiment [3]. Further, in experiment [4], the fluorescence slope was -0.576 (inactive). Besides, in experiment [5], the NADPH fluorescence slope is -5.3e-05 (inactive). For the same molecule, the slope in experiment [6] was 0.00328 (inactive).

`CCOC(=O)c1[nH]c(C)c(C(=O)NCc2ccccn2)c1C`: the cell count in experiment [1] stood at 664. Moreover, the inhibition was -2.8% (inactive) in experiment [1], -173% (inactive) in experiment [3], 17.5% (inactive) in experiment [7] and 14.1% (inactive) in experiment [8]. In experiment [2], the inhibition of aggregation is -6.6% (inactive). For the same molecule, the nuclei count in experiment [2] was found to be 87.7%; in experiment [3], 114%. Moreover, in experiment [4], the fluorescence slope is -0.51 (inactive). Besides, the NADPH fluorescence slope in experiment [5] was -0.000223 (inactive). Also, in experiment [6], the slope was 0.00562 (inactive).

For `CCc1nnc(SCC(=O)NC2CCCCC2)nc1CC`, the cell count in experiment [1] was determined as 774. Also, the inhibition in experiment [1] was -14.3% (inactive); in experiment [3] it was -62.4% (inactive); in experiment [7], -5.14% (inactive); in experiment [8], 5.98% (inactive). Also, the inhibition of aggregation in experiment [2] was 11.4% (inactive). Further, the nuclei count in experiment [2] was determined as 105%; in experiment [3], 103%. Further, the fluorescence slope in experiment [4] was -0.536 (inactive). In addition, the NADPH fluorescence slope in experiment [5] was 2e-06 (inactive). Besides, in experiment [6], the slope is 0.00672 (inactive).

For `Cc1ccccc1NC(=O)Cc1nnc(SCC(=O)N2CCN(c3ccccc3)CC2)n1C`, the cell count in experiment [1] is 483. In addition, the inhibition was -5.3% (inactive) in experiment [1], 8.9% (inactive) in experiment [3], 11.9% (inactive) in experiment [7] and 29.5% (inactive) in experiment [8]. Moreover, the inhibition of aggregation in experiment [2] was 2.3% (inactive). The nuclei count in experiment [2] came to 99.9%; in experiment [3], 131%. For the same molecule, in experiment [4], the fluorescence slope was -0.402 (inactive). Further, the NADPH fluorescence slope in experiment [5] is -5.5e-05 (inactive). Further, the slope in experiment [6] was 0.00281 (inactive).

Regarding `O=C1CCCC2=C1C(c1ccc(Br)cc1)c1c([nH]c(=S)[nH]c1=O)N2` (centres undefined), in experiment [1], the cell count was determined as 407. The inhibition in experiment [1] was -3.6% (inactive); in experiment [3] it was -41.1% (inactive); in experiment [7] it was 6.81% (inactive); in experiment [8] it was 17.9% (inactive). Also, the inhibition of aggregation in experiment [2] is 17.6% (inactive). The nuclei count in experiment [2] was 103%; in experiment [3], 109%. In addition, the fluorescence slope in experiment [4] was -0.378 (inactive). Besides, the NADPH fluorescence slope in experiment [5] is -5.8e-05 (inactive). The slope in experiment [6] was 0.00391 (inactive).

For the molecule `CC(C)(C)NC(=O)Cn1c(=O)oc2ccc(Cl)cc21`, in experiment [1], the cell count was found to be 676. Moreover, the inhibition is 0% (inactive) in experiment [1], -47.1% (inactive) in experiment [3], 0.919% (inactive) in experiment [7] and 20.8% (inactive) in experiment [8]. Further, the inhibition of aggregation in experiment [2] is 1.8% (inactive). Moreover, the nuclei count worked out at 116% in experiment [2] and 106% in experiment [3]. The fluorescence slope in experiment [4] is -0.407 (inactive). Moreover, the NADPH fluorescence slope in experiment [5] was 6.2e-05 (inactive). For the same molecule, the slope in experiment [6] was 0.00569 (inactive).

As to `C=CCN1C(=O)C2(/C(=C(\O)c3ccc4c(c3)OCCO4)C(=O)C(=O)N2CCCOC)c2ccccc21` (centres undefined), the cell count in experiment [1] stood at 390. Further, the inhibition in experiment [1] is 8.6% (inactive); in experiment [3], -37.2% (inactive); in experiment [7], 20.5% (inactive); in experiment [8] it was 21.2% (inactive). Besides, in experiment [2], the inhibition of aggregation is 0.7% (inactive). In addition, the nuclei count in experiment [2] was 104%; in experiment [3], 128%. Moreover, in experiment [4], the fluorescence slope was -0.465 (inactive). Moreover, in experiment [5], the NADPH fluorescence slope is -1.1e-05 (inactive). In addition, in experiment [6], the slope is 0.00507 (inactive).

With `CCc1ccc(CN(C)CCc2ccccn2)cc1`, the cell count in experiment [1] was 590. Besides, the inhibition is -7.7% (inactive) in experiment [1], -61.6% (inactive) in experiment [3], 5.44% (inactive) in experiment [7] and 7.65% (inactive) in experiment [8]. Besides, the inhibition of aggregation in experiment [2] was 7.2% (inactive). For the same molecule, the nuclei count in experiment [2] was 108%; in experiment [3] it was 94%. Besides, the fluorescence slope in experiment [4] is -0.482 (inactive). Also, in experiment [5], the NADPH fluorescence slope is -0.000258 (inactive). The slope in experiment [6] is 0.00499 (inactive).

With `CC(=O)OCCNc1cc(N2CCN(C)CC2)c2noc3c2c1C(=O)c1ccccc1-3`, the cell count in experiment [1] stood at 746. Further, the inhibition is 1.6% (inactive) in experiment [1], -15.4% (inactive) in experiment [3], 27.6% (inactive) in experiment [7] and 21.4% (inactive) in experiment [8]. In experiment [2], the inhibition of aggregation was -43.5% (inactive). In addition, the nuclei count in experiment [2] came to 114%; in experiment [3] it was 111%. Moreover, in experiment [4], the fluorescence slope was -0.58 (inactive). Moreover, the NADPH fluorescence slope in experiment [5] was -2.8e-05 (inactive). Also, the slope in experiment [6] was 0.00388 (inactive).

On to `COc1ccc(Cl)cc1N1CC(c2nc3ccccc3[nH]2)CC1=O` (centres undefined), for which the cell count in experiment [1] was determined as 542. For the same molecule, the inhibition in experiment [1] was 1.4% (inactive); in experiment [3] it was 1.9% (inactive); in experiment [7], 16.2% (inactive); in experiment [8], 16.9% (inactive). For the same molecule, in experiment [2], the inhibition of aggregation was 2% (inactive). Moreover, the nuclei count in experiment [2] was 114%; in experiment [3], 107%. The fluorescence slope in experiment [4] is -0.607 (inactive). Further, in experiment [5], the NADPH fluorescence slope is 6.8e-06 (inactive). Besides, in experiment [6], the slope is 0.00704 (inactive).

As for `Cc1ccccc1Cn1cc(/C=N/n2cnnc2)c2ccccc21`, the cell count in experiment [1] came out at 416. Moreover, the inhibition in experiment [1] was 12% (inactive); in experiment [3], 27.1% (inactive); in experiment [7] it was -7.96% (inactive); in experiment [8], 21.3% (inactive). Moreover, the inhibition of aggregation in experiment [2] was 18.9% (inactive). Moreover, the nuclei count was determined as 68% in experiment [2] and 113% in experiment [3]. Besides, the fluorescence slope in experiment [4] was -0.436 (inactive). In addition, the NADPH fluorescence slope in experiment [5] is 2.8e-05 (inactive). The slope in experiment [6] was 0.00391 (inactive).

Take `CCOC(=O)c1ccc(COC(=O)c2cc3ccccc3oc2=O)o1`: the cell count in experiment [1] worked out at 607. The inhibition in experiment [1] was -1.2% (inactive); in experiment [3], -39.1% (inactive); in experiment [7], -6.72% (inactive); in experiment [8], -32.7% (inactive). Further, the inhibition of aggregation in experiment [2] was 1.7% (inactive). Also, the nuclei count amounted to 101% in experiment [2] and 96.9% in experiment [3]. Besides, in experiment [4], the fluorescence slope is -0.48 (inactive). Also, the NADPH fluorescence slope in experiment [5] was 1.6e-06 (inactive). Moreover, the slope in experiment [6] is 0.00426 (inactive).

On to `CCCN1CCN(C(=O)Cn2c(=O)oc3cc(S(=O)(=O)NCc4ccccc4)ccc32)CC1`, for which the cell count in experiment [1] came to 809. Moreover, the inhibition was 1.6% (inactive) in experiment [1], -19.9% (inactive) in experiment [3], 8.82% (inactive) in experiment [7] and 23.8% (inactive) in experiment [8]. In addition, the inhibition of aggregation in experiment [2] was -16.6% (inactive). Also, the nuclei count in experiment [2] was found to be 117%; in experiment [3] it was 114%. In addition, the fluorescence slope in experiment [4] is -0.51 (inactive). In experiment [5], the NADPH fluorescence slope was -2.7e-05 (inactive). Moreover, the slope in experiment [6] is 0.00639 (inactive).

The record behind these values is PubChem BioAssay.
